The test system of the assay is Cdc42 mutant. The experiment in a line: GTPase panel EC50 shift with labeled GTP level, profiling panel, mechanism study, biochemical, four GTPases, bead flow cytometry (AID 743330). The following applies: bead-based flow cytometry, fluorescent GTP binding to GTPases.

The source made the active and inactive calls. No rule for the calls is given here.

In the case of `CC1(C)Cc2c(sc(NC(=S)NC(=O)c3ccc(F)cc3)c2C(=O)O)CO1`, the EC50 was 54 nM (active).

Regarding `CCC1(C)Cc2c(sc(NC(=S)NC(=O)c3ccccc3)c2C(=O)O)CO1` (configuration not stated), the 50% effective concentration (EC50) was 4 nM (active).

Source of the values: PubChem BioAssay AID743330 (NMMLSC, 2014).
